Shown are actives, neighbours in structure and some others; about 2.7% of the full set was active somewhere.
ATG4B inh: ATG4B protease inhibitors, primary screen, biochemical, fluorescence, uHTS | Cysteine protease ATG4B (Homo sapiens), Q9Y4P1 | ATG4B cleavage of LC3-PLA2, NBD-HPC fluorescence, 1 h | inhibition, % at 8.33 µM | 340,000 tested, 0.51% active | AID 504462, 2011; in the data active = inhibition above about 40%
Target sequence (Q9Y4P1 whole entry, looked up): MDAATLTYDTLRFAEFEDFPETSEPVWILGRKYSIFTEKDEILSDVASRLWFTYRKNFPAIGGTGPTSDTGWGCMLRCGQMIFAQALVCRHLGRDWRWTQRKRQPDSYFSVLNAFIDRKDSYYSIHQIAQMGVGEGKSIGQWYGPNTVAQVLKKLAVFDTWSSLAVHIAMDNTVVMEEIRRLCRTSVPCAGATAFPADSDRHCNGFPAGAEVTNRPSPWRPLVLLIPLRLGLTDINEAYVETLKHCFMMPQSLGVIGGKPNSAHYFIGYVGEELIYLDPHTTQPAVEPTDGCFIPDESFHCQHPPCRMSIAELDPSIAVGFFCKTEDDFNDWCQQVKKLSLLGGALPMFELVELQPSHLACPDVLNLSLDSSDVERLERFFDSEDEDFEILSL
SKN-1 block: suppressors of acrylamide-induced Pgst-4::GFP reporter in worms, primary screen, SKN-1 inhibitor project, whole organism, uHTS, GFP/RFP fluorescence ratio, strain VP596; 360,000 tested, 0.49% active; C. elegans VP596 Pgst-4::GFP/RFP ratio, 24 h; inhibition, % at 21.8 µM;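 active = interference check ratio from 0.5 to 1.5 plus GFP to RFP signal ratio inhibition reaching or exceeding a fixed threshold, cut at about 30% in these data, passing the limit was not always enough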
CendR NRP1 mod: modulators of CendR peptide binding to NRP-1, primary screen, biochemical, fluorescence polarization, uHTS | Neuropilin-1 (Homo sapiens), O14786 | FAM-RPARPAR peptide binding to NRP-1 | inhibition, % at 25 µM | 360,000 tested, 0.85% active | AID 602438, 2012;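 active = inhibition or corrected inhibition above about 18%, plus a signal ratio from 0.5 to 1.5, limit read from the data, passing the limit was not always enough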
F508del corr: F508del CFTR correction, initial screen, CFBE line, single point | CFBE cells, YFP halide quenching; stimulated with forskolin plus potentiator P3; % fluorescence drop versus neutral controls | activity (quench increase), % at 7.58 µM | 350,000 tested, 0.36% active;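 active = mean added fluorescence quench of at least 8% versus neutral control, with both replicates also reaching 8%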;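 note: cells transiently co-express mutant CFTR-F508del with the halide-sensitive YFP; corrector assay measuring rescue of mutant channel to the surface after 24 h compound exposure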
MPTP block: mitochondrial permeability transition pore inhibitors, primary screen, biochemical, isolated mouse mitochondria, absorbance. inhibition, % at 10 µM. 360,000 tested, 1.4% active. Ca2+ swelling absorbance, 30 min;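 active = inhibition of 50% or more, scaled per plate between neutral and stimulator controls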
ATG4B confirm: ATG4B protease inhibitors, retest, confirmation, biochemical, fluorescence, single concentration | shares compounds with ATG4B inh | ATG4B protease fluorescent substrate cleavage assay | inhibition, % at 8.33 µM | 320 tested, 92% active; in the data active = inhibition above about 39%
PLA2 counter: PLA2 enzyme inhibition, counter-screen for ATG4B inhibitor project, biochemical, single concentration, uHTS hits. shares compounds with ATG4B inh. purified PLA2, NBD-C6-HPC fluorescence, 45 min. inhibition, % at 8.33 µM. 1,600 tested, 66% active. AID 588402, 2011; in the data active = inhibition above about 50%
Target sequence (P04054 whole entry, looked up): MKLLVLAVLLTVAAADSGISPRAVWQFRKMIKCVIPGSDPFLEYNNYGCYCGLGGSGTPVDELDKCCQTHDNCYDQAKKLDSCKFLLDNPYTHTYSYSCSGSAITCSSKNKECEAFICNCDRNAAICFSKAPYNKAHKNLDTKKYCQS
Numbers stand for hits; i = inactive; nt = no result shown.

SMILES	ATG4B inh	SKN-1 block	CendR NRP1 mod	F508del corr	MPTP block	PLA2 counter	others
COc1ccc(-c2nnc(Nc3ccc(CC(N)=O)cc3)c3ccccc23)cc1	93	i	i	nt	i	92
Cc1ccc(-c2c3c(nc4sc(C(N)=O)c(N)c24)CCC3)cc1	55	i	i	nt	i	59
Cc1cc(N/N=C/c2ccccc2)nc(NCc2ccccc2)n1	69	i	i	nt	i	76
CCOC(=O)c1c(C)nc2sc(C(N)=O)c(N)c2c1-c1ccc(OC)cc1	65	i	i	nt	i	74
N#CC1=C(N)SC(N)=C(C#N)C1c1c(Cl)cccc1Cl	i	i	i	nt	i	nt
CCOC(=O)c1c(C)[nH]c(C(=O)OCc2ccccc2)c1C	i	i	i	i	i	nt
CCCN1CCC(NC(=S)Nc2ccc([N+](=O)[O-])cc2)CC1	i	i	i	i	i	nt
CCCOc1ccc2ccccc2c1/C=C1\SC(=O)NC1=O	nt	i	i	i	i	i
CCCN(C)C[C@@H]1Oc2cc(C#Cc3ccc(OC)cc3)ccc2S(=O)(=O)N([C@@H](C)CO)C[C@@H]1C	nt	nt	nt	i	nt	nt
S=C(NCc1cccs1)Nc1cccc(Cl)c1Cl	52	i	i	nt	i	52
Cc1ccc(C(C)C)c(OCCn2ccnc2C)c1	i	i	i	i	i	nt
Cc1cc(C=C2C(=O)c3ccccc3C2=O)c(C)n1-c1ccccc1	45	i	i	nt	i	i	ATG4B confirm=67
C=CCn1c(SCc2c(C)noc2C)nc2ccccc2c1=O	i	i	i	nt	i	nt
Cc1ccc(NC(=O)CSc2nnc(C)n2-c2ccccc2)cc1	i	i	i	nt	i	nt
CCCCC(CC)CN=C(N)NC(N)=NCCCCCCN=C(N)NC(N)=NCC(CC)CCCC (stereo not given)	69	38	i	nt	i	i	ATG4B confirm=i
NC(=O)Cc1ccc(Nc2nnc(-c3ccccc3)c3ccccc23)cc1	82	i	i	i	i	82
COc1ccc(-c2nc(-c3cccnc3)no2)cc1	i	i	i	i	i	nt
C=CCOC(=O)c1cc(-c2ccc(/C=C3\C(=O)NC(=O)C(C#N)=C3C)o2)ccc1Cl	70	i	i	nt	i	i
Cc1c(Cl)cccc1NC(=S)NCCC(C)C	64	i	i	nt	i	67
CN(C)C(=O)C[C@H]1C=C[C@@H](NC(=O)C2CCOCC2)[C@H](CO)O1	nt	nt	nt	i	nt	nt
CC(=O)N[C@@H]1C[C@@H]2O[C@@H](CO)CC[C@@H]2O[C@@H]1CCc1ccc(-c2ccc(F)cc2)cc1	nt	nt	nt	i	nt	nt
O=C(Nc1ccc([N+](=O)[O-])cc1Cl)c1cccc([N+](=O)[O-])c1	nt	i	i	i	i	nt
CC(C#N)Sc1ncnc2sc3c(c12)CCC3 (stereo not given)	49	i	i	nt	i	i
Cc1onc(-c2ccccc2Cl)c1C(=O)NC(=S)NCC(=O)c1ccccc1	45	i	i	nt	i	i
Cc1cc(-c2ccccc2)nc(N/N=C/c2ccccc2)n1	i	i	i	i	i	nt
SMILES	ATG4B inh	SKN-1 block	CendR NRP1 mod	F508del corr	MPTP block	PLA2 counter	others
Cc1ccc(-n2c(SCC(=O)N/N=C/c3c(C)nn(-c4ccccc4)c3C)nc3ccccc3c2=O)cc1	40	i	i	nt	i	i	ATG4B confirm=78
C#CCOCCOCCOCCNc1nc(N2CCN(C(=O)CCCCCCCCCCNC(=O)[C@H](CCCCN)n3cc(C[C@@H](C)CC)nn3)CC2)nc(N2CCN(C(=O)CCCCCCCCCCNC(=O)[C@H](CCCCN)n3cc(C[C@@H](C)CC)nn3)CC2)n1	80	i	i	nt	i	78
O=C1NC(=O)/C(=C\c2ccccc2OCc2ccccc2)S1	47	i	i	i	i	i	ATG4B confirm=59
Cc1cc(C(=O)CSc2nnc(NCc3ccccc3)s2)c(C)n1C	i	i	i	nt	i	nt
Cc1cc(N/N=C/c2ccc(Cl)cc2)nc(NCc2ccccc2)n1	i	i	i	i	i	nt
CC1CN(c2ccc([N+](=O)[O-])c(NCCOc3ccc(Cl)cc3)c2)CC(C)N1 (stereo not given)	i	i	i	i	i	nt
O=C(Nc1ccccc1Cl)N1C[C@@H]2[C@H](c3ccccc31)[C@H](CO)N2Cc1ccccc1	nt	nt	nt	i	nt	nt
CSc1ccccc1OCc1cc(C(=O)N2CCc3sccc3C2)no1	72	i	i	i	i	78
Cc1noc(C)c1CSc1nc2ccccc2c(=O)n1-c1ccc(F)cc1F	59	i	i	nt	i	67
O=C(C[C@H]1CC[C@H](NC(=O)c2ccc(F)cc2)[C@H](CO)O1)NCCc1ccncc1	nt	nt	nt	i	nt	nt
N#C/C(=N\Nc1ccc(S(=O)(=O)N2CCOCC2)cc1)C(N)=S	i	i	i	i	i	nt
Cc1cc(N/N=C/c2cccc(F)c2)nc(NCc2ccccc2)n1	73	i	i	i	i	80
N#Cc1ccsc1NC(=O)c1cnccn1	i	i	i	nt	i	nt
COc1ccc([C@H]2CC(=O)C=C(c3cc(Cl)ccc3OC)C2)cc1	i	i	i	i	i	nt
CC1=C[C@@H]2[C@H]3C(=O)N(Cc4ccccc4)C(=O)[C@H]3[C@@H]1[C@@H]1O[C@@]3(C(=O)N(C)c4ccccc43)C3=C(CCCC3=O)N21	nt	nt	nt	i	nt	nt
Cc1c(NC(=O)CC#N)c(=O)n(-c2ccccc2)n1C	nt	nt	nt	i	nt	nt
Cc1cc(NC(=O)Nc2ccc(Cl)cc2)n(C)n1	i	i	i	i	i	nt
Cc1cccc(N2CCN(C(=O)C3CCN(c4ncnc5c4nc4n5CCCCC4)CC3)CC2)c1C	63	i	i	i	i	78
CCOC(=O)C1=C(c2ccccc2)NC(N)=NC1c1ccc(OCc2ccc(C(=O)OC)cc2)cc1 (stereo not given)	46	i	i	i	i	53
COc1ccc(OC)c(-c2cc(C(=O)N3CCCc4ccccc43)no2)c1	47	i	i	nt	i	i	ATG4B confirm=68
CC(C)NC(=O)N1C[C@H]2[C@@H](c3ccccc31)[C@H](CO)N2Cc1ccccn1	nt	nt	nt	i	nt	nt
CCN1CCc2c(sc(NC(=O)C3CCCCC3)c2C(=O)OC)C1	i	i	i	i	i	nt
O=C(C[C@@H]1CC[C@@H]2[C@H](COC[C@@H](O)CN2Cc2ccccc2F)O1)NC1CCC1	nt	nt	nt	i	nt	nt
CC(C)C(Sc1nc(-c2ccccc2)cc(-c2ccccc2)c1C#N)C(=O)O (stereo not given)	46	i	i	nt	i	i	ATG4B confirm=61
COc1ccc(-c2nc(CS(=O)(=O)CC(=O)NCc3ccccc3Br)c(C)o2)cc1	84	i	i	i	i	92
